Measured values: PubChem BioAssay (NCATS)
Records with an inconclusive call do not appear. Entries that show only a call come without a potency. Where a structure was tested more than once in an assay, its records may differ in their call. The source made the active and inactive calls. Unless noted, calls come from the whole dose curve; as a rule, active = well fitted curve in the direction sought with a large enough effect; inconclusive = small, poorly fitted or top-dose-only effect, or another doubt; inactive = no such curve, though single readings can be large; an effect the other way counts as inactive or inconclusive.

What was measured:
[1] = target: DNA polymerase III PolC-type (Bacillus subtilis (strain 168)) (UniProt P13267); assay: qHTS Validation Assay for the Inhibitors of DNA Replication in Gram-Positive Bacteria (AID 485295); note: potency is the fitted concentration of half-maximal effect
Chain of DNA polymerase III PolC-type (Bacillus subtilis (strain 168)) (P13267 whole entry, looked up): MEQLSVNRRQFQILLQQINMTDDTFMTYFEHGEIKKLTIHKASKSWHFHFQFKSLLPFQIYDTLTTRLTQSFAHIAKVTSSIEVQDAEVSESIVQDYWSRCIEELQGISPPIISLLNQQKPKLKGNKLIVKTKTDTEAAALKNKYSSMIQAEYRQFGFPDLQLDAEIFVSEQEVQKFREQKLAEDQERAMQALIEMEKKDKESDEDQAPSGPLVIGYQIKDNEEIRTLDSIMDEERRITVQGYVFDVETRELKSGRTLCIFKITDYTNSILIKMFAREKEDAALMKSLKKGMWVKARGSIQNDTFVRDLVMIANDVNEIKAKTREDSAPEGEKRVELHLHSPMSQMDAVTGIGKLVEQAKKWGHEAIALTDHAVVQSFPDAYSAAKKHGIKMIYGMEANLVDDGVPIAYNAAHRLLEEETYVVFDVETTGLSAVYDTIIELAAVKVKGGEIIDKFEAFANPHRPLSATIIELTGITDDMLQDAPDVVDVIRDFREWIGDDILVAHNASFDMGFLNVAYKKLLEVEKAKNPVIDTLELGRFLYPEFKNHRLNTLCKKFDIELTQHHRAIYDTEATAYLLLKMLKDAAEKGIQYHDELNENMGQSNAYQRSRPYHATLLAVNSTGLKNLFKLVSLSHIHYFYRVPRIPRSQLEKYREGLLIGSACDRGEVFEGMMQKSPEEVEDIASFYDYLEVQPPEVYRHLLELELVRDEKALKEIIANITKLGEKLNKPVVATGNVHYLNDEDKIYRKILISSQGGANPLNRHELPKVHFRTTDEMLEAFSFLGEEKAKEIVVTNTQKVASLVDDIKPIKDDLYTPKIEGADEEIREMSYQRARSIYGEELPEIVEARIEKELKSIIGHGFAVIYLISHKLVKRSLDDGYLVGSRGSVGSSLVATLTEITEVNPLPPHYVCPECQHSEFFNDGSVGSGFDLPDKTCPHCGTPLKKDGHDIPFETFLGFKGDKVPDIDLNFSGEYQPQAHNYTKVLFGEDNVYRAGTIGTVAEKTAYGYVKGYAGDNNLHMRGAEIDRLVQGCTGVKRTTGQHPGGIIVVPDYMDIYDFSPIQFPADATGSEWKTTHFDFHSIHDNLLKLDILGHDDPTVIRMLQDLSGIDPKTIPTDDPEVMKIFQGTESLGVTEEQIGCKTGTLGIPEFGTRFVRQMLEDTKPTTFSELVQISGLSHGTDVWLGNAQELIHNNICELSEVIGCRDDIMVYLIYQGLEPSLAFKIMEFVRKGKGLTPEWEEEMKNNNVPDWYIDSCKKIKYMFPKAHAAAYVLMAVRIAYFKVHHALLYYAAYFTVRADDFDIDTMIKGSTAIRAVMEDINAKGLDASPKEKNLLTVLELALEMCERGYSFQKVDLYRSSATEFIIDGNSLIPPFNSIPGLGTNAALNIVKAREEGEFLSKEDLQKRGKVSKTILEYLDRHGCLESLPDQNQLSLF
Summary of the method: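 Reconstituted B. subtilis Pol III holoenzyme (PolC, beta clamp, SSB, primase) preincubated with compound, then M13Gori single-stranded circular template with dNTPs/NTPs added; room temperature reaction. Stopped with EDTA/PicoGreen; dsDNA fluorescence read, EDTA as full-inhibition control.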

[2] = target: Tumor susceptibility gene 101 protein (Homo sapiens) (UniProt Q99816); assay: qHTS Validation Assay for Iinhibitors of HIV-1 Budding by Blocking the Interaction of PTAP/TSG101 (AID 485342; calls by dose curve)
Chain of Tumor susceptibility gene 101 protein (Homo sapiens) (Q99816 whole entry, looked up, the tested form may be a part): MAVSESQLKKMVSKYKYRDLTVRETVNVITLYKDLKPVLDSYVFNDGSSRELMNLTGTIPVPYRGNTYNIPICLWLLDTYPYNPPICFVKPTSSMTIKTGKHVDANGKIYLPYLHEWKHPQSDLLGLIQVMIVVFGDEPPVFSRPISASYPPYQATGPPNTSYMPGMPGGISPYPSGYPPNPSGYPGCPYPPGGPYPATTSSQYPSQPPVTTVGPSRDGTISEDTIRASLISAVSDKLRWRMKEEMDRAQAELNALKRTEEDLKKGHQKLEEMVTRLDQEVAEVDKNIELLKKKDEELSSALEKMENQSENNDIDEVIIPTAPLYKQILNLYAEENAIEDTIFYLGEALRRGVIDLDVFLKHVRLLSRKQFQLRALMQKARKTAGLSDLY
Summary of the method: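 Tsg101 binding domain (10 uM) with FITC-labeled PTAP peptide (50 nM) in HEPES pH 7.5 buffer, 20 min at r.t. with compounds. Binding measured by fluorescence polarization.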

[3] = target: Beta-2 adrenergic receptor (Homo sapiens) (UniProt P07550); assay: qHTS validation assay of beta-arrestin-biased ligands of beta2-adrenergic receptor (AID 485366)
Summary of the method: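 Tango cells (recombinant beta2-AR with recombinant beta-arrestin; recruitment releases tTA driving luciferase) were treated with compounds titrated up to 46 microM for 18 hr at 37 degrees C. Luminescence gave %Activity, and concentration-response curves were curve-classified.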

[4] = target: Thioredoxin reductase 1, cytoplasmic (Rattus norvegicus) (UniProt O89049); assay: qHTS Assay for Substrates of Mammalian Selenoprotein Thioredoxin Reductase 1 (TrxR1) (AID 488772);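 note: NADPH fluorescence in the first read after selenite addition and not the 8 min delta; series mostly up to about 57 µM; a drop in NADPH fluorescence below the no-compound background marks a TrxR1 substrate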
Summary of the method: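 Quantitative HTS in Tris-HCl buffer at pH 7.5 with EDTA and Tween-20, using rat TrxR1, 400 uM NADPH and 400 uM selenite (final). A fall in initial NADPH fluorescence relative to background marked substrate behaviour.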

[5] = target: Thioredoxin reductase 1, cytoplasmic (Rattus norvegicus) (UniProt O89049); assay: qHTS Assay for Inhibitors of Mammalian Selenoprotein Thioredoxin Reductase 1 (TrxR1) (AID 488773); conditions: Potency: inhibition; note: nearly all actives have a fitted effect of over 40% in size; note: potency is the fitted concentration of half-maximal effect
Summary of the method: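 Steps: enzyme (90 nM) plus NADPH (400 uM final), 5 min at ~22 deg C; compound added, 15 min; selenite (400 uM final) added; fluorescence followed for 8 min. Concentration-response curves derived from the normalized delta values.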

[6] = target: Flap endonuclease 1 (Homo sapiens) (UniProt P39748); assay: qHTS Validation Assay for the Inhibitors of Human Flap endonuclease 1 (FEN1) (AID 488816); note: potency is the fitted concentration of half-maximal effect
Chain of Flap endonuclease 1 (Homo sapiens) (P39748 whole entry, looked up): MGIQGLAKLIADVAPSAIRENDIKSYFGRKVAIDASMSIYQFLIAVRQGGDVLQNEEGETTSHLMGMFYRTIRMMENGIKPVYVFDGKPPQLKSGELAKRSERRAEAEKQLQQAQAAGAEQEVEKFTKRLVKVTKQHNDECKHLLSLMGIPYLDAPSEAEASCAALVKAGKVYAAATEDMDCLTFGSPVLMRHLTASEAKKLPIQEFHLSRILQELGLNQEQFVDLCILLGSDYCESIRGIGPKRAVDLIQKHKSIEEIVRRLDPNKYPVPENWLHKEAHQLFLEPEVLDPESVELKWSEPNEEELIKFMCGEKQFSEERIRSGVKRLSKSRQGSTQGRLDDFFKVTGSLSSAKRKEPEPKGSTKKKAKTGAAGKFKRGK
Summary of the method: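 Human FEN1 (10 nM) preincubated 15 min at room temperature with compounds, then flap DNA substrate added at 50 nM final. Fluorescence read at 0 and 15 min; concentration-response fitted with four-parameter Hill equation.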

[7] = target: M-phase phosphoprotein 8 (Homo sapiens) (UniProt Q99549); assay: qHTS Validation Assay for Inhibitors for MPP8 Chromodomain Interactions with Methylated Histone Tails (AID 488949); note: nearly all actives have a fitted effect of over 55% in size; note: potency is the fitted concentration of half-maximal effect
Summary of the method: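 MPP8 (50 nM) was pre-bound to 50 nM biotinylated H3(1-18)K9me3 peptide in PBS pH 7.4 with 0.01% Tween-20. Compounds were then added for 30 min at room temperature, and complex disruption was read by AlphaScreen with streptavidin donor and nickel-chelate acceptor beads.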

[8] = target: Chromobox protein homolog 1 (Homo sapiens) (UniProt P83916); assay: qHTS Validation Assay for Inhibitors of HP1-beta Chromodomain Interactions with Methylated Histone Tails (AID 488953); note: nearly all actives have a fitted effect of over 50% in size; note: potency is the fitted concentration of half-maximal effect
Chain of Chromobox protein homolog 1 (Homo sapiens) (P83916 whole entry, looked up): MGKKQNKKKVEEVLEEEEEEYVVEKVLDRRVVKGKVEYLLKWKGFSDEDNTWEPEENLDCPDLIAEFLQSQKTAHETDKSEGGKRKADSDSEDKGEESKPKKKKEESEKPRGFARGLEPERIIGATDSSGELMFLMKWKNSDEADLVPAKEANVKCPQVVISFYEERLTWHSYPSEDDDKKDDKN
Summary of the method: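 50 nM HP1-beta + 50 nM biotin-H3(1-18)K9me3, PBS pH 7.4, 0.01% Tween-20, 30 min RT; compound added, 30 min RT; AlphaScreen beads 10 ug/mL final, 30 min dark; luminescence read.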

[9] = target: Methanococcus maripaludis chaperonin (MmCpn) (UniProt Q6LX38); assay: High-Throughput Screening for Modulators of Cytosolic Chaperonin Activity: MmCpn Primary Screen (AID 488978);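 note: 50 nM MmCpn enzyme hydrolysing 30 µM ATP at 37 °C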
Summary of the method: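 MmCpn at 50 nM final was preincubated 5 min at RT with compound. ATP was then added at 30 uM final for 10 min at 37 C. ADP formed was detected by Transcreener HTRF (665/590 nm).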

[10] = target: Transient receptor potential cation channel subfamily V member 1 (Homo sapiens) (UniProt Q8NER1); assay: HTS Assay for Compounds that Act as Enhancers of the Vanilloid Receptor 1 (AID 488979)
Chain of Transient receptor potential cation channel subfamily V member 1 (Homo sapiens) (Q8NER1 whole entry, looked up): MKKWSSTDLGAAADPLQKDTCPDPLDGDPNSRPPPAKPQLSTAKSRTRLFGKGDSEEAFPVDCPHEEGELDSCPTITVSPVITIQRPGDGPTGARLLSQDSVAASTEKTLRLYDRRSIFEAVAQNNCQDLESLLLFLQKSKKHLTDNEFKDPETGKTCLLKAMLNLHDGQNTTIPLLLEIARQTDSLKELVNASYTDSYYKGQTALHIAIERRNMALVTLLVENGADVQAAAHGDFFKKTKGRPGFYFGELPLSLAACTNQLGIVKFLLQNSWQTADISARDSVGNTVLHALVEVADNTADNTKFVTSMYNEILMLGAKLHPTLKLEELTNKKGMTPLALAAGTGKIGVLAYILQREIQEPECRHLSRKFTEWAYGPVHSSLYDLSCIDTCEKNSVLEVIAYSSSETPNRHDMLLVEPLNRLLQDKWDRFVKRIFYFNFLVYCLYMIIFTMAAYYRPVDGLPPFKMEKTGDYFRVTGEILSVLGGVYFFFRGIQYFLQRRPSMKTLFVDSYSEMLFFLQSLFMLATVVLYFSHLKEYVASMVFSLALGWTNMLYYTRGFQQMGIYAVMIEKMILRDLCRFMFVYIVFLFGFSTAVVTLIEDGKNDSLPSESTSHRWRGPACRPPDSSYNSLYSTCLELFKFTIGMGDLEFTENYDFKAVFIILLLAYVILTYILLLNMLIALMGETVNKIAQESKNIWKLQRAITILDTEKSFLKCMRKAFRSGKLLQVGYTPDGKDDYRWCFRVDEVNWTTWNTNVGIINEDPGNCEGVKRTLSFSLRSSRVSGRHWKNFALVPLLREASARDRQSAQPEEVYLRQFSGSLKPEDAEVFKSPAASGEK
Summary of the method: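 TRPV1 cells loaded with Fluo-8 calcium dye; compound added and Ca2+ signal (ex 480/em 520 nm) followed 3 min, then capsaicin at EC20 added and read 2 more min to detect enhancement.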

[11] = target: Thyrotropin receptor (Homo sapiens) (UniProt P16473); assay: qHTS Assay for Antagonists of the Thyroid Stimulating Hormone Receptor (AID 488980); note: series mostly up to about 58 µM
Chain of Thyrotropin receptor (Homo sapiens) (P16473 whole entry, looked up): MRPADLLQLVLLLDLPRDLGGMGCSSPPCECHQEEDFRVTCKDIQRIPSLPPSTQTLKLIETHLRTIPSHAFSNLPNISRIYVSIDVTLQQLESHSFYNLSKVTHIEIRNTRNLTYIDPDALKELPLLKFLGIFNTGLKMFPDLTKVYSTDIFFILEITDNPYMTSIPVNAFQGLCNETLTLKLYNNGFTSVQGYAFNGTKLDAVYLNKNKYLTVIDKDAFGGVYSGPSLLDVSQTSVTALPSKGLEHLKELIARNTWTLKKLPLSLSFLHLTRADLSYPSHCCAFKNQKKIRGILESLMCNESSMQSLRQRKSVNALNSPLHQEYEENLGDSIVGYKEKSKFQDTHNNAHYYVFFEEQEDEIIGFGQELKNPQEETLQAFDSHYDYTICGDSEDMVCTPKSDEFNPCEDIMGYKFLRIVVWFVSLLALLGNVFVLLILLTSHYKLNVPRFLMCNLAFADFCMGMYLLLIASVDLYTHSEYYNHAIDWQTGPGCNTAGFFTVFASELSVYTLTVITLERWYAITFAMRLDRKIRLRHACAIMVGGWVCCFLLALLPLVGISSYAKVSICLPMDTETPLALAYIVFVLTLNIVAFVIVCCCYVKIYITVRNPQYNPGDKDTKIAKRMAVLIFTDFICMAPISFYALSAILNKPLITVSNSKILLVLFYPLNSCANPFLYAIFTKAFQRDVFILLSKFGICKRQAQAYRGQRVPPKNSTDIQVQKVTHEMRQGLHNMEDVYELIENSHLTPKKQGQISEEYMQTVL
Summary of the method: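 TSHR-transfected HEK293 cells (2000/well) in HEPES-buffered HBSS with 70 uM RO 20-1724 were stimulated with 4 nM TSH (EC80, final) in the presence of compound. cAMP was measured by HTRF competition after lysis and 30 min at RT.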

[12] = target: D(1A) dopamine receptor (Homo sapiens) (UniProt P21728); assay: HTS Assay for Allosteric Agonists of the Human D1 Dopamine Receptor: Primary Screen for Agonists (AID 488981)
Chain of D(1A) dopamine receptor (Homo sapiens) (P21728 whole entry, looked up): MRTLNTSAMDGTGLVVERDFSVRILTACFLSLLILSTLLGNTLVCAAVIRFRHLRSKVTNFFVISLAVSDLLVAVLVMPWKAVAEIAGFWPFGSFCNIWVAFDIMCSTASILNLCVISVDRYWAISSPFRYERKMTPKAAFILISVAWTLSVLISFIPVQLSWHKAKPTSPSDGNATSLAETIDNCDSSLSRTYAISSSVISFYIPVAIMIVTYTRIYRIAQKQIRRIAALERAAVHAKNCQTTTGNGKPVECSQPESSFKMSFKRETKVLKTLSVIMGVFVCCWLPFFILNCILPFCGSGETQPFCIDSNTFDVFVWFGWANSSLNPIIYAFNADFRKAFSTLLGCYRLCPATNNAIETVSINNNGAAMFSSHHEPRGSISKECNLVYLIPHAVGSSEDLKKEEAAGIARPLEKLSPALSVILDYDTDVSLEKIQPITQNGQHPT
Summary of the method: (§1)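 Tetracycline-induced HEK293 Trex D1 cells with forced coupling to calcium, loaded with no-wash calcium dye; kinetic fluorescence read 180 s after compound addition for agonism, then a further 180 s after an EC20 dopamine challenge for potentiation.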

[13] = target: D(1A) dopamine receptor (Homo sapiens) (UniProt P21728); assay: HTS Assay for Allosteric Agonists of the Human D1 Dopamine Receptor: Primary Screen for Potentiators (AID 488982)
Summary of the method: as §1

[14] = target: D(1A) dopamine receptor (Homo sapiens) (UniProt P21728); assay: HTS Assay for Allosteric Agonists of the Human D1 Dopamine Receptor: Primary Screen for Antagonists (AID 488983);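 note: calcium flux response to an EC80 dopamine challenge measured with no-wash dye; nearly all actives have a fitted effect of over 65% in size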
Summary of the method: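 Cells are induced with tetracycline and incubated overnight at 30 C, then loaded with calcium dye for 30 to 90 minutes at room temperature. Compound addition is followed by a 180 s read, then an EC80 dopamine addition and another 180 s read.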

[15] = target: ATP-dependent 6-phosphofructokinase (Trypanosoma brucei brucei) (UniProt O15648); assay: qHTS Assay to Find Inhibitors of T. brucei phosphofructokinase: hit validation (AID 492961); note: series mostly up to about 51 µM
Chain of ATP-dependent 6-phosphofructokinase (Trypanosoma brucei brucei) (O15648 whole entry, looked up): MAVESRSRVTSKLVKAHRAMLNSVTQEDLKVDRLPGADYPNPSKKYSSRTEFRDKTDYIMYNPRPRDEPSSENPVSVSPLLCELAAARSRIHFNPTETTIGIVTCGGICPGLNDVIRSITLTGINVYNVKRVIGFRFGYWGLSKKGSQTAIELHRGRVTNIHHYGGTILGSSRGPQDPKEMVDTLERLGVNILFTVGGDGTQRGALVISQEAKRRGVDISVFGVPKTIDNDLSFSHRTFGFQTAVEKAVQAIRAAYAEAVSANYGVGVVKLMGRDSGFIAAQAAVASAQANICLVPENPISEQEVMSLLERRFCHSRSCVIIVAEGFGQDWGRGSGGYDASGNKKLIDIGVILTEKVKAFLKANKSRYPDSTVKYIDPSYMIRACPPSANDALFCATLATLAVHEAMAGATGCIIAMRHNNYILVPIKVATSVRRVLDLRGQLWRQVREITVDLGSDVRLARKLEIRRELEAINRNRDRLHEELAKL
Summary of the method: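 Luminescence from ADP-Glo reports ADP generated as T. brucei PFK (1.25 nM) phosphorylates 0.5 mM fructose-6-phosphate using 0.1 mM ATP. Reactions ran 45 min at room temperature, pH 8.0.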

[16] = Validation screen for small molecules that induce genotoxicity in human embryonic kidney (HEK293T) cells expressing luciferase-tagged ELG1 (AID 493106)
Summary of the method: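 Luminescence from an ELG1-luciferase fusion serves as the read-out, rising when genetic stress elevates ELG1 protein. HEK293T reporter cells (2,000 per well) received 23 nL compound, incubated 16 hr at 37 °C, then ONE-Glo for 30 min at room temperature.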

[17] = qHTS Validation Assay to Find Inhibitors of Chronic Active B-Cell Receptor Signaling (AID 485345; active = well fitted curve in the direction sought with a large enough effect in the main read-out, with a control signal flat, not every such curve was filed as active)
Summary of the method: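 TMD8 ABC-DLBCL cells stably carrying doxycycline-inducible IkappaBalpha–green luciferase fusion plus unfused red luciferase; compounds 46 uM to 3 nM, 4 h at 37C with doxycycline. Corrected green/red luminescence ratio normalized to 10 uM MG-132 and basal cell wells; curves fitted.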

[18] = target: ATP-dependent 6-phosphofructokinase (Trypanosoma brucei brucei) (UniProt O15648); assay: qHTS Validation Assay to Find Inhibitors of T. brucei phosphofructokinase (AID 485368); conditions: outcome: dose series up to 57.5 µM
Summary of the method: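 Compounds (up to 57 uM, titration series) were pinned into substrate buffer, then 1.25 nM PFK added; after 45 min at room temperature, ADP product was quantified by ADP-Glo luminescence and concentration-response curves fitted.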

[19] = Quantitative high throughput screen for delayed death inhibitors of the malarial parasite plastid, 96 hour incubation (AID 488745); note: nearly all actives have a fitted effect of over 70% in size; note: potency is the fitted concentration of half-maximal effect
Summary of the method: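 Infected erythrocytes were added to compound in Albumax-supplemented RPMI 1640 at 0.1% parasitemia and 2% hematocrit (final), incubated 96 h at 37 C under 5% CO2, then luciferase reagent was added and luminescence measured.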

[20] = Quantitative high throughput screen for delayed death inhibitors of the malarial parasite plastid, 48 hour incubation (AID 488752); note: nearly all actives have a fitted effect of over 65% in size; note: potency is the fitted concentration of half-maximal effect
Summary of the method: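 Readout is firefly luciferase luminescence from a reporter integrated into the parasite genome, with lower signal taken as inhibited growth. Infected red cells (0.1% parasitemia, 2% hematocrit final) are cultured with compound for one 48 h cycle at 37 C.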

| SMILES | Potency [1] | outcome [2] | outcome [3] | outcome [4] | Potency [5] | Potency [6] | Potency [7] | Potency [8] | outcome [9] | outcome [10] | outcome [11] | Potency [12] | Potency [13] | Potency [14] | outcome [15] | Potency [16] | Potency [17] | outcome [18] | Potency [19] | Potency [20] |
| --- | --- | --- | --- | --- | --- | --- | --- | --- | --- | --- | --- | --- | --- | --- | --- | --- | --- | --- | --- | --- |
| OC(CCN1CCCCC1)(c1ccccc1)C1CCCCC1 (configuration not stated) | inactive | inactive | inactive | inactive | inactive | inactive | inactive | inactive | inactive | inactive | inactive | inactive | inactive | inactive | inactive | inactive |  |  |  |  |
| CNCCC(Oc1ccccc1OC)c1ccccc1 (configuration not stated) |  | inactive | inactive | inactive |  | inactive | inactive | inactive |  | inactive | inactive | inactive | inactive |  |  | inactive | inactive | inactive | inactive | inactive |
| C[C@]12CC[C@@H]3c4ccc(O)cc4C[C@@H](CCCCCCCCCS(=O)CCCC(F)(F)C(F)(F)F)[C@H]3[C@@H]1CC[C@@H]2O (some centres not stated) | inactive | inactive | inactive |  |  | inactive | inactive | inactive | inactive |  |  | inactive | inactive | inactive |  |  |  | inactive |  |  |
| Cc1ccc(Cl)c(Nc2ccccc2C(=O)O)c1Cl | inactive | inactive | inactive | inactive | inactive | inactive | inactive | inactive |  | inactive | inactive | inactive | inactive | inactive | inactive | inactive |  | inactive | inactive | inactive |
| COc1cc2c(cc1OC)-c1cc(=Nc3c(C)cc(C)cc3C)n(C)c(=O)n1CC2 | inactive | inactive | inactive | inactive | inactive | inactive | 39.8 µM (active) and inactive | 35.5 µM (active) |  | inactive | inactive | inactive | inactive |  | inactive | inactive |  | inactive | 3.7 µM (active) | 2.62 µM (active) |
| CCN1CCc2nc(N)oc2CC1 |  | inactive | inactive | inactive | 29.9 µM (active) | inactive | inactive | inactive |  | inactive | inactive | inactive | inactive | inactive |  |  | inactive | inactive | inactive | inactive |
| CN(C)[C@@H]1C(=O)C(C(N)=O)=C(O)[C@@]2(O)C(=O)C3=C(O)c4c(O)ccc(Cl)c4[C@@H](O)[C@H]3C[C@@H]12 | inactive | inactive | inactive | inactive |  | 29.9 µM (active) |  |  | inactive |  |  | inactive | inactive | inactive |  |  | inactive |  |  |  |
| O=C(O)CN(CCOCCOCCN(CC(=O)O)CC(=O)O)CC(=O)O |  | inactive | inactive | inactive | inactive | inactive | inactive | inactive | inactive | inactive | inactive | inactive | inactive | inactive |  | inactive | inactive | inactive | inactive | inactive |
| COc1ccc(CCN(C)CCCC(C#N)(c2cc(OC)c(OC)c(OC)c2)C(C)C)cc1OC (configuration not stated) | inactive | inactive | inactive | inactive | inactive | inactive | inactive | inactive |  | inactive | inactive | inactive | inactive | inactive |  | inactive |  | inactive | 11.7 µM (active) | 8.28 µM (active) |
| CC(C)NCC(O)c1cc(O)cc(O)c1 (configuration not stated) | inactive | inactive |  | inactive | inactive |  | inactive | inactive | inactive | inactive | inactive | inactive | inactive | inactive |  |  | inactive | inactive | inactive | inactive |
| CCCC(C(=O)OCCN(CC)CC)(c1ccccc1)c1ccccc1 | inactive | inactive | inactive | inactive | inactive | inactive | inactive |  | inactive | inactive | inactive | inactive | inactive | inactive |  |  |  |  |  |  |
| NC(N)=NC(=O)Cc1c(Cl)cccc1Cl | inactive | inactive | inactive | inactive | inactive | inactive | inactive | inactive | inactive | inactive | inactive | inactive | inactive |  |  | inactive |  | inactive | 5.22 µM (active) |  |
| C[n+]1cc2c3c(ccc2c2ccc4cc5c(cc4c21)OCO5)OCO3 | 8.44 µM (active) |  | inactive | inactive |  | inactive | 31.6 µM (active) and inactive | inactive |  |  |  | inactive | inactive | inactive |  |  |  |  |  |  |
